Test results reported in PubChem BioAssay (Tox21).
Results filed as inconclusive are left out. Entries that show only a call come without a potency. Unmarked numbers belong to inactive results. Active and inactive are the calls of the source. The call rests on the fitted dose curve.

These compounds were tested against 5-hydroxytryptamine receptor 2A (Homo sapiens) (UniProt P28223) (assay: 5-hydroxytryptamine receptor 2A (HTR2A) small molecule antagonists, cell-based qHTS assay (AID 1963586; further: nearly all actives have a fitted effect of over 45% in size)). Details: HTR2A-CHO cells, DOI-induced calcium flux, fluorescence; series mostly up to 61.5 µM.
How it was run: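 Antagonist-mode intracellular calcium assay: DOI (4 nM) added after 5 min compound pre-incubation at room temperature to dye-loaded HTR2A-CHO cells. Fluorescence followed for 3 min, sampled every second.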

Sequence of 5-hydroxytryptamine receptor 2A (Homo sapiens) (P28223 whole entry, looked up): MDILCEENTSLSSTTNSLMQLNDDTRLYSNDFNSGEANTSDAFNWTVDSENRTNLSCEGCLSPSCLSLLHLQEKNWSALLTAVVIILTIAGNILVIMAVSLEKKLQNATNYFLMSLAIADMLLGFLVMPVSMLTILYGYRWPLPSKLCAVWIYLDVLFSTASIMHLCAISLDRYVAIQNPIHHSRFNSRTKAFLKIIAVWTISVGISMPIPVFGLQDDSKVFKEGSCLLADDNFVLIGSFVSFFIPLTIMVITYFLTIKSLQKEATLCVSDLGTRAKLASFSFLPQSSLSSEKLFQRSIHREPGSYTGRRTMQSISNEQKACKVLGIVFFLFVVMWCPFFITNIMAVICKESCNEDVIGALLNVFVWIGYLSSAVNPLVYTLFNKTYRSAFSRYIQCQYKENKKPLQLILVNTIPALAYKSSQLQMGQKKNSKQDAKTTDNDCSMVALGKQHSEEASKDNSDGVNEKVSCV

Compound	Potency	activity, negative = inhibition
CC1CCC(CO)CC1 (configuration not stated)	inactive	–
Cc1c[nH]c(=S)[nH]c1=O	inactive	–
CC(=O)OC1C2(C)CCC(C2)C1(C)C (configuration not stated)	inactive	–
COP(=O)(OC)OC(c1ccc(Cl)cc1)P(=O)(OC)OC (configuration not stated)	inactive	–
CCC(Cl)CC(Cl)C(Cl)C(Cl)C(Cl)C(C)Cl (configuration not stated)	–	-18.7% [at 12.7 µM]
CCCOC(=O)CCCCC(=O)OCCC	inactive	–
CCCCCCC[N+](CC)(CC)CCCCc1ccc(Cl)cc1	inactive	–
O=C1CCCCCCCCCCCC(=O)OCCO1	inactive	–
CCCCCCCCCCl	inactive	–
CC(C)CCCCCCOC(=O)C1CCCCC1C(=O)OCCCCCCC(C)C (configuration not stated)	inactive	–
O=S(=O)(O)c1cc(O)c2ccc(Nc3ccccc3)cc2c1	inactive	–
SC1CCCC1	inactive	–
Cn1cc(C(=O)[C@@H]2CCc3nc[nH]c3C2)c2ccccc21	inactive	–
CC1=C(O)C(=O)CO1	inactive	–
Cc1ccc2ccc3cccc4ccc1c2c34	inactive	–
NC(=O)N(O)[C@@H]1COc2cc(OCc3ccccc3)ccc21	inactive	–
Nc1ccc2cc(S(=O)(=O)O)cc(O)c2c1N=Nc1ccccc1C(F)(F)F	inactive	–
CCCCOCCOCCOCc1cc2c(cc1CCC)OCO2	inactive	–
CCCC(=O)O[C@]1(C(=O)COC(=O)CC)CC[C@H]2[C@@H]3CCC4=CC(=O)CC[C@]4(C)[C@H]3[C@@H](O)C[C@@]21C	–	-43.5% [at 12.7 µM]
CCN1C=CN(C)C1C (configuration not stated)	inactive	–
CC1CCC(=O)C1=O (configuration not stated)	inactive	–
COc1ccc(CCN(C)CCCN2CCc3cc(OC)c(OC)cc3CC2=O)cc1OC	inactive	–
